Screening data (PubChem BioAssay)
A selection: hits, their analogues and other compounds. The true share with any hit is near 3%.
hERG WT inh: KCNH2 (human, wildtype) channel inhibition | hit rate 0.37% among 340,000 | activity change, % at 1.84 µM | U2OS, BacMam KCNH2, thallium flux FluxOr; stronger effect = lower value | AID 720551;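 active = maximum activity change below -70%; inconclusive = maximum activity change between -70% and -50%; inactive = maximum activity change above -50%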; also: % is scaled to controls: 0 for no effect and ±100 for the full control effect
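U2OS cells were transduced with wild-type KCNH2 virus (2.03 x 10^8 / mL) for 4 h at room temperature, then cultured overnight at 37 C. Thallium flux was read with FluxOr dye. Rate constants were normalized to DMSO controls.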
KCNH2 3.1 inh: blocks the human KCNH2 3.1 channel isoform. U2OS KCNH2 3.1, thallium flux FluxOr; stronger effect = lower value. activity change, % (tested at about 1.8 µM). hit rate 0.95% among 340,000;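 active = maximum activity change below -70%; inconclusive = maximum activity change from -70% to -50%; inactive = maximum activity change above -50%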;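 also: thallium influx rate constant from kinetic fluorescence after stimulation buffer; % is scaled to controls: 0 for no effect and ±100 for the full control effect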
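Steps: virus added to U2OS suspension (4 h, RT, dark); medium with 10% FBS added, cells plated, 37 C overnight; FluxOr/Red40 loading buffer 45 min RT; stimulation buffer, 2 min kinetic read; rate constant normalized.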
ClpP mod: qHTS Assay for Activators of ClpP | ATP-dependent Clp protease proteolytic subunit (Bacillus subtilis (strain 168)), P80244 | purified B. subtilis ClpP, FRET peptide cleavage, 20 min | Potency, µM (highest dose often 57.5 µM), inactives show top-dose activity change, negative = active | hit rate 1.9% among 340,000 | AID 651965, 2013; active = well fitted falling curve with a large enough effect; inconclusive = small, poorly fitted or top-dose-only effect; inactive = no such curve, though single readings can be large or run the other way; also: potency is read from the fitted curve at half-maximal effect; the source files actives as falling curves though it sought activators and does not explain the sign; nearly all actives have a fitted effect of over 65% in size
Target sequence (P80244 whole entry, looked up): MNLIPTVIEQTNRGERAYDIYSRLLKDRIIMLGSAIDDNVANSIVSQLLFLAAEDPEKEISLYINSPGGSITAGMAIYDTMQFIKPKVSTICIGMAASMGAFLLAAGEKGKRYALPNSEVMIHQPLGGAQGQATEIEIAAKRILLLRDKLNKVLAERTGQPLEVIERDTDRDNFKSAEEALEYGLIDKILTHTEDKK
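Buffer: 100 mM Tris/HCl pH8, 100 mM KCl, 0.05% low protease BSA, 2.5% glycerol, 0.01% Tween-20. ClpP 10 microg/mL final; 20 min RT; delta FRET normalized to ADEP and DMSO controls.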
LDHA block: blocks human lactate dehydrogenase A. P00338. purified LDHA, NADH/diaphorase-resazurin fluorescence; stronger effect = lower value. activity change, % (values are at about 110 or 230 µM). hit rate 0.15% among 480,000; in the data active = activity change below about -30%; inconclusive = mostly about -25% to -30%;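 also: plate controls were DMSO wells for no effect and wells without enzyme for full effect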
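Human LDH5 (2 nM) was incubated with 0.06 mM NADH and 0.2 mM pyruvate for 5 min at room temperature in Tris pH 7.4. Remaining NADH was coupled through diaphorase/resazurin, and resorufin fluorescence was read at 0 and 20 min.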
ALOX12 inh: blocks human arachidonate 12S-lipoxygenase | Potency, µM (highest dose often 108 µM), without a hit: at the highest dose activity change, negative = inhibition, usual class: inhibitors | purified 12hLO, xylenol orange hydroperoxide absorbance | P18054 | hit rate 1.1% among 580,000; active = well fitted inhibition curve with a large enough effect; inconclusive = small, poorly fitted or top-dose-only effect, or another doubt; inactive = no such curve, though single readings can be large or run the other way; also: potency is read from the fitted curve at half-maximal effect; % is scaled to controls: 0 for no effect and ±100 for the full control effect
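Purified human 12hLO (150 nM final) in 25 mM Hepes, 0.01% Triton X-100, pH 7.0 was preincubated 15 min at room temperature with compound. Then 40 uM arachidonic acid was added, 30 min. Hydroperoxide was read by Fe-XO absorbance ratio 573/405 nm.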
Chronic BCR inh: blocks chronic active B-cell receptor signaling; Potency, µM (series often up to 46.1 µM), without a hit: top-dose activity change, negative = inhibition, most hits filed as inhibitors; hit rate 0.05% among 340,000; AID 493014; ABC-DLBCL IkBa-CBG/CBR reporter, luminescence ratio, 4 h; active = well fitted inhibition curve with a large enough effect in the signal ratio, with a control signal flat, not every such curve was filed as active; inconclusive = small, poorly fitted or top-dose-only effect, or effect the other way, or a change in a side signal; the % refers to the signal ratio;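 also: potency is read from the fitted curve at half-maximal effect; plate controls were basal doxycycline-induced cells for no effect and cells given 10 µM MG132 for full effect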
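TMD8 ABC-DLBCL cells carrying doxycycline-inducible green luciferase fused to IkappaBalpha plus unfused red luciferase were exposed to compounds (up to 46 uM) for 4 hrs at 37C. Activity came from the overlap-corrected green/red luminescence ratio.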
Starred values were filed as active, the others as inactive; ? = inconclusive; · = no result shown; [ ] = remark or other dose.

SMILES	hERG WT inh	KCNH2 3.1 inh	ClpP mod	LDHA block	ALOX12 inh	Chronic BCR inh
c1cncc(-c2[nH]ncc2CNCc2cccs2)c1	·	·	·	-19	7.1µM*	·
CCN(CC)c1ccc2nc3c4ccccc4c(=O)cc-3oc2c1	-3	-6	1%	-1	5%	-1%
OCC1(Cc2ccccc2)CCN(C2CCN(c3ccc(F)c(F)c3)CC2)CC1	-31	-91*	·	-8	50µM*	?
CC(NC(=O)c1ccc(NS(C)(=O)=O)cc1)c1ccccc1 (centres undefined)	-1	-17	-2%	-3	-1%	-2%
CCOC(=O)c1c(CN2CCN(c3ccccc3)CC2)oc2ccc(O)cc12	4	-16	0%	1	-12%	-13%
CCCCN(C)C(=S)Nc1ccc2nc(N3CCN(CC)CC3)cc(C)c2c1	9	-1	6%	-2	6%	1%
CC(C)(C)C(=O)NC(=S)Nc1ccc(S(=O)(=O)Nc2nccs2)cc1	2	7	·	-1	45µM*	3%
CC(C)CNC(=O)C1CCCC(C(=O)NCC(C)C)C1 (centres undefined)	·	·	·	-1	-13%	·
COc1ccc(-c2ccc(CCC(=O)O)n2CC2CCCO2)cc1 (centres undefined)	9	-11	·	-2	-22%	4%
COc1ccc(Cc2n[nH]c(=S)n2CC(C)C)cc1	·	·	·	2	14µM*	·
CC(C)c1ccc2oc(-c3ccc(Cl)c(NC(=O)Cc4ccccc4)c3)nc2c1	·	·	-20%	-2	-13%	·
Cc1cc(C)cc(NC(=O)COC(=O)CCCC2=NS(=O)(=O)c3ccccc3N2)c1	-110*	1	-4%	-4	-4%	-6%
Cc1ccc(C(=O)Nc2nc(-c3ccc4c(c3)OCCO4)cs2)o1	21	3	-16%	-7	?	·
O=S(=O)(O)c1cc(O)ccc1O	9	10	-13%	4	4%	7%
COc1cccc(-c2sc3ccc(OC)cc3c2-c2ccc(OCCN3CCCC3)cc2)c1	3	-18	?	1	·	?
Nc1nn2cc(-c3ccccc3)nc2c2ccccc12	9	3	?	-2	11%	?
CC(=O)c1cccc(NC(=O)c2cccc[n+]2[O-])c1	·	·	·	?	-37%	·
Cc1c(C(=O)Nc2ccccc2)sc2nc[nH]c(=O)c12	2	-1	-11%	-5	10%	-17%
CSCCC(NC(=O)[C@@H](NC(=O)c1ccc(C)cc1)C(C)C)c1nnc2ccccn12 (some centres undefined)	·	·	·	1	-17%	·
Nc1nc(COc2ccccc2C(=O)NCc2ccccc2)nc(Nc2ccccc2)n1	·	·	·	2	6%	·
COCCC1(CO)CCCN(c2ncc(F)c(N3CCCC3)n2)C1 (centres undefined)	·	·	·	·	0%	·
Cn1c(SCC(N)=O)nnc1-c1cc2c(s1)CCC(C(C)(C)C)C2 (centres undefined)	·	·	·	-1	-17%	·
COCCn1c(=O)[nH]c2cc(C(=O)OC)ccc2c1=O	3	-5	28µM*	3	-16%	?
Cc1sc2ncnc(Sc3ccccc3C(=O)Nc3ccc(Br)cc3)c2c1C	1	-19	-8%	-5	10µM*	?
CCC1c2ccsc2CCN1C(=O)CCC(=O)N1CCN(S(=O)(=O)c2ccccc2)CC1 (centres undefined)	·	·	·	-7	2%	·
SMILES	hERG WT inh	KCNH2 3.1 inh	ClpP mod	LDHA block	ALOX12 inh	Chronic BCR inh
Cc1cc(NC(=O)C2CCCCC2)ccc1NC(=O)c1ccccc1Cl	-2	3	16µM*	-3	-18%	?
COc1ccc2oc(-c3ccc(NC(=O)c4ccc(C)cc4)cc3)nc2c1	·	·	·	-7	-3%	·
Cc1cc(N2CCCN(C)CC2)nc2cc(Cl)ccc12	-16	2	32µM*	3	?	?
CCOC(=O)C(C)(C)n1nnc(-c2ccc([N+](=O)[O-])cc2)n1	-4	-83*	·	-6	0%	-2%
O=S(=O)(c1ccc(F)cc1)N1CCC(c2nc3ccccc3[nH]2)CC1	10	14	0%	-13	1%	-1%
Cc1nc2ccc(Cl)cc2nc(C)/c1=N\O	-9	-92*	-7%	28	441%	?
CCc1nc(N)c(C#N)c(-c2ccccc2OC)c1C	-4	-4	28µM*	-4	1%	0%
Fc1ccccc1-c1nc(N2CCCC2)c2ccccc2n1	·	·	·	1	15%	·
O=c1[nH]cc(Cc2ccccc2)c(=O)[nH]1	10	-7	1%	-7	?	·
Cc1ccc([N+](=O)[O-])c(OCCN2CCC(Cc3ccccc3)CC2)c1	-4	-93*	-1%	-13	?	?
CCOC(=O)C1(CCOc2ccccc2)CCN(Cc2cccc(OC)c2)CC1	-96*	-116*	-2%	0	1%	·
COc1ccc(CCNC(=S)NCc2ccc(Cl)c(Cl)c2)cc1OC	3	3	·	-11	45µM*	?
CCN1CCN(C(=O)CCCCCn2c(=O)[nH]c3cc(C(=O)OC)ccc3c2=O)CC1	-8	5	25µM*	-17	-3%	?
CCCN(CC(=O)Nc1ccc(F)c(F)c1F)C(=O)c1cc([N+](=O)[O-])ccc1N1CCOCC1	?	-3	22µM*	1	-13%	3%
Cc1cccc(NC(=O)N[C@@H](CC(C)C)C(=O)O)c1	·	·	·	0	-17%	·
CCCCCn1c(N)c(C#N)c2nc3ccccc3nc21	4	-5	?	10	1%	6%
Cc1ccc(S(=O)(=O)N2CCCCC2)cc1NC(=O)COC(=O)c1ccccc1C(F)(F)F	·	·	·	2	?	·
CCOC(=O)C1(CCOc2ccccc2)CCN(Cc2cc(OC)ccc2OC)CC1	-80*	-88*	-1%	4	-9%	-2%
COc1cc(/C=C/C(=O)c2ccc(C(=O)O)s2)cc(OC)c1O	·	·	·	78	?	·
COc1ccc(/C=N/NC(=O)c2ccc(C)cc2)cc1CN1CCN(c2ccc(F)cc2)CC1	-72*	-108*	-1%	-3	20%	-4%
Cc1cccnc1C(=O)N[C@@H]1CN(C2CCOCC2)C[C@H]1CN(C)C	·	·	·	·	145%	·
Cc1ccc(NC(=O)CSc2nc3ccccc3c(=O)n2CCCN2CCCCC2)cc1Cl	-15	-74*	·	-1	-27%	-16%
O=[N+]([O-])c1cc(S(=O)(=O)Nc2ccccc2)ccc1N1CCN(c2ccc(O)cc2)CC1	1	0	1%	2	25µM*	5%
Cc1ccccc1NC(=O)c1c(C)nc(SCC(=O)OCc2ccccc2)c(C#N)c1-c1ccc(F)cc1	1	-114*	?	-9	-14%	12%
O=C(O)c1ccc(CNCc2ccc(-c3ccccc3)o2)cc1	·	·	·	-1	?	·
